# NS1 function inh: blocks influenza NS1 protein function. Potency, µM (top dose mostly 46.1 µM). 270,000 tested, 0.4% active; calls by dose curve; also: actives are rising curves; nearly all actives have a fitted effect of over 50% in size
#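 Read-out: OD600 growth recovery of NS1-expressing budding yeast. Cells grown overnight at 30C in -URA glucose medium, washed, resuspended and diluted 1:100 in 2% galactose assay medium, pH 6.0. Same strain lacking NS1 served as positive control.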
# HCV inh: inhibitors of hepatitis C virus infection; Potency, µM (series often up to 41.8 µM), usual class: inhibitors; Huh7.5.1 HCVcc-Cre infection, luciferase reporter, 44 h; 340,000 tested, 3.4% active; AID 651820
#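 Seed cells (1,000/well) for 4 h; treat with compound and infect with HCVcc-Cre, moi about 0.5. Incubate 44 h, then detect luciferase activity.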
# Pf growth 48h: inhibits P. falciparum growth in the first generation, 48 h | P. falciparum luciferase growth in erythrocytes, 48 h | Potency, µM (doses to about 28.7 µM), usual class: inhibitors | 310,000 tested, 5.9% active | AID 504832
#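 Compounds are pin-transferred into medium, infected erythrocytes (2% hematocrit, 0.1% parasitemia final) are added, and plates sit one parasite generation at 37 C in 5% CO2. Detection reagent is then added and luminescence measured.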
# VACV Venus inh: vaccinia inhibition (Venus reporter) | Vaccinia virus Venus reporter expression, fluorescence | Potency, µM (top dose mostly 36.5 µM), hits mostly inhibitors | 330,000 tested, 0.46% active | AID 720580; calls by dose curve; tested in A549 cells; also: nearly all actives have a fitted effect of over 30% in size
# VACV mCherry inh: vaccinia inhibition (mCherry reporter); Vaccinia virus mCherry reporter infection, fluorescence; Potency, µM (doses to about 36.5 µM), most hits filed as inhibitors; 310,000 tested, 0.63% active; AID 720579; calls by dose curve; tested in A549 cells; also: nearly all actives have a fitted effect of over 35% in size
# Pf growth 96h: inhibits malaria parasite growth, 96 h; 320,000 tested, 6.9% active; Potency, µM (doses to about 28.7 µM), most hits filed as inhibitors; P. falciparum luciferase reporter growth, 96 h
#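 Cell-based qHTS: luciferase-tagged P. falciparum in erythrocytes (2% hematocrit, 0.05% parasitemia final) incubated with compounds for 96 hours, 37 C, 5% CO2; luciferase detection reagent then added and luminescence measured.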
# Hits are given with their value; n = inactive; u = inconclusive; x = no result given; [ ] = remark or other dose. Sampled rows, rich in hits. Any-hit rate of the full collection: about 11%. Unless noted, calls follow the shape of the dose curve; as a rule, active = well fitted inhibition curve with a large enough effect; inconclusive = small, poorly fitted or top-dose-only effect, or another doubt; inactive = no such curve, though single readings can be large or run the other way.
SMILES,NS1 function inh,HCV inh,Pf growth 48h,VACV Venus inh,VACV mCherry inh,Pf growth 96h
Cc1cccc(N2CCN(c3ccc4cc(S(=O)(=O)N5CCCCC5)ccc4n3)CC2C)c1 (stereo not given),n,u,u,n,n,10µM
S=C(NCc1ccccc1)NCc1cccc(Cl)c1,n,n,n,n,n,3.7µM
O=C1NCCCC1C(=O)N1CCN(C(=O)C2CCCNC2=O)CC1 (stereo not given),n,x,11.7µM,x,x,n
CC(=O)Nc1ccc(NC(=O)COC(=O)c2cc(S(=O)(=O)N(C)C)ccc2N2CCCC2)cc1,x,n,n,n,n,n
CCN(C(=O)CSc1cccc[n+]1[O-])C1CCCCC1,x,n,x,x,x,x
Cc1ccc2nc3c(cc2c1)c(NS(=O)(=O)c1ccccc1)nn3CC(C)C,n,n,n,n,x,n
CC1CCN(CCCNC(=O)C2CC(=O)N(C3CCCCCC3)C2)CC1 (stereo not given),n,n,n,n,n,n
CCc1ccc(NC(=O)C(C)OC(=O)c2c(C)nn(Cc3ccccc3)c2Cl)cc1 (stereo not given),n,11µM,n,n,n,u
COc1ccccc1OCC(=O)N(Cc1nc(-c2ccccc2)no1)C1CCCCC1,n,11.2µM,13.1µM,u,x,x
Cc1nnc(NC(=O)C2CCN(S(=O)(=O)c3ccc(F)c(F)c3)CC2)o1,x,n,x,x,x,x
CCOc1ccc(NC(=O)Cn2c(=O)n(CCCC(=O)NC3CCN(Cc4ccccc4)CC3)c(=O)c3ccccc32)cc1,n,u,5.22µM,n,n,n
COc1ccc(Br)cc1CNC(=O)CCN1C(=O)COc2ccccc21,n,n,n,n,n,n
CC(C)Oc1ccc(CNC(=O)c2ccc(Cn3c(=O)c4cccn4c4cccnc43)cc2)cc1,x,x,x,n,n,x
Cc1cccc(NCc2ccc(O)c3ncccc23)c1C,n,u,n,n,n,n
O=C(CNC(=O)C1CCCCC1)OCC(=O)c1ccc(Cl)s1,x,n,n,n,n,n
CCOC(=O)CC1CCCCN1C(=O)c1ccc2oc(CCc3ccccc3)nc2c1 (stereo not given),n,10µM,n,x,x,u
Cc1cc(NCCN2CCOCC2)n2nc(C)c(-c3ccccc3)c2n1,u,u,n,n,x,x
C=CCSc1nnc2nc3[nH]c4c(C)cccc4c3nn12,n,n,u,u,x,x
Cc1ccc(-n2ncc3c2CC(C)(C)CC3NC(=O)CCCN2CCCC2=O)cc1 (stereo not given),n,n,n,x,x,u
CCOC(=O)c1c(NC(=S)Nc2ccccc2)sc2c1CC(C)(C)SC2,n,u,n,n,n,n
COC(=O)c1cccc(Cn2c(Cl)c(/C=N/Nc3ccccc3C)sc2=O)c1,n,n,u,n,n,u
FC(F)(F)c1cc(-c2cccs2)nc(-n2cc(Br)cn2)n1,n,11µM,x,x,x,n
COc1ccc(-c2cnnc(N/N=C/c3ccc(O)c(O)c3)n2)cc1,n,n,1.7µM,n,n,n
COc1cccc(Nc2nc(-c3sc(C)nc3C)cs2)c1,n,5µM,n,x,x,n
CC(C)(C)OC(=O)N1CCN(C(=O)c2[nH]cnc2C(=O)Nc2cccc(Cl)c2)CC1,x,n,4.1µM,u,n,u
SMILES,NS1 function inh,HCV inh,Pf growth 48h,VACV Venus inh,VACV mCherry inh,Pf growth 96h
O=C(Nc1cccc2ccccc12)c1ccc([N+](=O)[O-])cc1,n,n,n,x,x,7.4µM
Clc1ccc(C(c2ccccc2Cl)C(Cl)Cl)cc1 (stereo not given),n,u,10.4µM,n,n,u
O=C(CSc1nccn1-c1ccccc1)NO,x,n,2.08µM,n,n,0.928µM
O=[N+]([O-])c1cc(S(=O)(=O)NCCN2CCOCC2)ccc1Sc1nnnn1-c1ccccc1,n,u,13µM,u,u,u
O=C(Nc1ccc(Oc2ccccc2)cc1)c1ccc(Cn2c(=O)[nH]c3ccsc3c2=O)cc1,n,n[8.37 µM],n,n,n,13µM
CCOc1ccccc1N1CCN(C(=O)c2cc(S(=O)(=O)N3CCCCC3)ccc2C)CC1,x,n,u,x,x,u
CC(C)(C)NS(=O)(=O)c1ccc(NC(=S)NC(=O)C2CCC2)cc1,n,n,n,n,n,u
CSc1ccccc1NC(=O)c1ccccn1,x,u,n,n,n,n
Cc1ccccc1C(=O)Nc1ccc(CN2CCOCC2)cc1,n,n,n,x,x,n
CCn1c2ccccc2c2cc(NC(=O)CN(C)CC(=O)Nc3ccc(N4CCOCC4)cc3)ccc21,n,11µM,n[1.15 µM],x,x,15µM
O=C(Nc1ncn[nH]1)c1ccc(Cl)c(S(=O)(=O)N2CCCCCC2)c1,n,n,x,x,x,n
COc1ccc(-c2cc(C(=O)N/N=C(\C)c3cccnc3)c3ccccc3n2)cc1,n,x,n,n,n,n
Cc1ccc(Nc2nc(N3CCOCC3)c3ccccc3n2)cc1,n,u,x,u,n[1.46 µM],10.4µM
CNC(=O)c1c(NC(=O)c2ccco2)sc2c1CCC2,n,11.2µM,n,x,x,n
COC(=O)c1cccc(NC(=O)CCCOc2ccccc2)c1,n,n,u,x,x,n
COc1cc(OC)cc(-c2oc(=O)c3cc(OC)c(OC)cc3c2C#CCCO)c1,x,u,x,n,n,x
CC12CN3CC(C)(CN(C1)C3c1ccc([N+](=O)[O-])o1)C2=O (stereo not given),n,n,n,x,x,n
O=C1NC(c2ccc(Br)cc2)Nc2ccccc21 (stereo not given),n,n,n,u,n,n
CCc1cccc(C)c1N=Cc1c(O)c2ccccc2oc1=O,n,n,13.1µM,u,n,n
COc1ccc(CC(=O)Nc2nc(C)cs2)cc1OC,n,u,n,u,u,12µM
CCCCOc1cccc(-c2cc(C(=O)NNC(=S)NCC)c3ccccc3n2)c1,n,x,x,n,n,12µM

# Screens: PubChem BioAssay, National Center for Advancing Translational Sciences (NCATS)
